Inconclusive results are not listed. A call without a number means that no potency is given here. Values without a mark were called inactive. The source made the active and inactive calls. Calls come from the whole dose curve; tested in HEK293 reporter line. Peptide text beside a SMILES is read from it.
Test: qHTS for Inhibitors of the Functional Ribonucleoprotein Complex (vRNP) of Lassa (LASV) Arenavirus: Viability assay - alamar blue signal for LASV Primary Screen (AID 1347083)
Settings: cell viability, alamar blue fluorescence (LASV minigenome counter-screen); series mostly up to 57.5 µM
Note: nearly all actives have a fitted effect of over 80% in size.

Row | Structure (SMILES) | Potency | activity change, negative = reduced viability
1 | CC(CC(C#N)(c1ccccc1)C(C)C)N(C)C (stereo not given) | inactive | 
2 | Cn1c(=O)c2[nH]c(Br)nc2n(C)c1=O | inactive | 
3 | CC(C)NNC(=O)c1ccncc1 | inactive | 
4 | C#C[C@]1(O)CC[C@H]2[C@@H]3CCc4cc(OC5CCCC5)ccc4[C@H]3CC[C@@]21C | inactive | 
5 | CC(C)=CCC/C(C)=C/CC/C(C)=C/CCC(=O)OC/C=C(\C)CCC=C(C)C | inactive | 
6 | Cc1cccc(C)c1NC(=O)c1cc(S(N)(=O)=O)c(Cl)cc1O | inactive | 
7 | O=C(O)CNC(=O)c1ccccc1 | inactive | 
8 | CC(C)CCCC(C)NCCC(C)C (stereo not given) | inactive | 
9 | C[C@H]1O[C@@H](n2cc(F)c(=O)[nH]c2=O)[C@H](O)[C@@H]1O | inactive | 
10 | Cn1c(=O)c2c(ncn2CCO)n(C)c1=O | inactive | 
11 | C=CCc1ccc(O)c(OC)c1 | inactive | 
12 | O=C1OC2(c3ccccc31)c1cc(Br)c(O)c(Br)c1Oc1c2cc(Br)c(O)c1Br | inactive | 
13 | Cc1cc(CC(=O)O)c(C)n1-c1ccc(Cl)cc1 | inactive | 
14 | CC(=O)NO | inactive | 
15 | CC=CC1=C(C(=O)O)N2C(=O)[C@H](NC(=O)[C@H](N)c3ccc(O)cc3)[C@@H]2SC1 | inactive | 
16 | C[C@]12C=CC(=O)C=C1[C@@H](F)C[C@@H]1[C@@H]2[C@@H](O)C[C@@]2(C)[C@H]1CC[C@]2(O)C(=O)CO | inactive | 
17 | NS(=O)(=O)c1ccc(NC(=O)CCC(=O)O)cc1 | inactive | 
18 | CO[C@@H]1[C@@H](OC(N)=O)[C@@H](O)[C@H](Oc2ccc3c(O)c(NC(=O)c4ccc(O)c(CC=C(C)C)c4)c(=O)oc3c2C)OC1(C)C | inactive | 
19 | CCOC(=O)O[C@]1(C(=O)OCCl)CC[C@H]2[C@@H]3CCC4=CC(=O)C=C[C@]4(C)[C@H]3[C@@H](O)C[C@@]21C | inactive | 
20 | CC(=O)Nc1ccc(CC(=O)O)cc1 | inactive | 

Row | Structure (SMILES) | Potency | activity change, negative = reduced viability
21 | COc1cc2c(Nc3ccc(Br)cc3F)ncnc2cc1OCC1CCN(C)CC1 | inactive | 
22 | COc1ccc(S(=O)(=O)Nc2nnc(CC(C)C)s2)cc1 | inactive | 
23 | CCCCCCCN(CC)CCCC(O)c1ccc(NS(C)(=O)=O)cc1 (stereo not given) | inactive | 
24 | CC(C)C(=O)c1c(C(C)C)nn2ccccc12 | inactive | 
25 | O=C(O)CN(CCN(CC(=O)O)CC(=O)O)CCN(CC(=O)O)CC(=O)O | inactive | 
26 | Cc1cc(NS(=O)(=O)c2ccc(N)cc2)nc(C)n1 | inactive | 
27 | c1ccc2c(c1)CCCC2C1=NCCN1 (stereo not given) | inactive | 
28 | C[C@@H]1CCC[C@H](C)N1 | inactive | 
29 | CC(C)(C)C(=O)Oc1ccc(S(=O)(=O)Nc2ccccc2C(=O)NCC(=O)O)cc1 | inactive | 
30 | CC(=O)OCC(=O)[C@@]1(O)[C@H](OC(C)=O)C[C@H]2[C@@H]3CCC4=CC(=O)C=C[C@]4(C)[C@@]3(F)[C@@H](O)C[C@@]21C | inactive | 
31 | Cc1noc(NS(=O)(=O)c2ccc(N)cc2)c1C | inactive | 
32 | CN1C(C)(C)CCCC1(C)C | inactive | 
33 | O=c1[nH]c(=O)n([C@H]2C[C@H](O)[C@@H](CO)O2)cc1Br | inactive | 
34 | O=C(O)Cc1cccc(-c2cc(CCCCCCc3ccc(O[C@H]4O[C@H](CO)[C@@H](O)[C@H](O)[C@@H]4O)c(-c4cccc(CC(=O)O)c4)c3)ccc2O[C@H]2O[C@H](CO)[C@@H](O)[C@H](O)[C@@H]2O)c1 |  | 10.5% [at 0.757 µM]
35 | Cc1[nH]cnc1-c1ccc(Cl)cc1 | inactive | 
36 | CC(NN)c1ccccc1 (stereo not given) | inactive | 
37 | CC(=O)N(c1onc(C)c1C)S(=O)(=O)c1ccc(N)cc1 | inactive | 
38 | CC(=O)N[C@@H](CCC(=O)O)C(=O)O | inactive | 
39 | CCNC(=O)[C@@H]1CCCN1C(=O)[C@H](CCCN=C(N)N)NC(=O)[C@H](CC(C)C)NC(=O)CNC(=O)[C@H](Cc1ccc(O)cc1)NC(=O)[C@H](CO)NC(=O)[C@H](Cc1c[nH]c2ccccc12)NC(=O)[C@H](Cc1cnc[nH]1)NC(=O)[C@@H]1CCC(=O)N1 (HELM PEPTIDE1{[Glp].H.W.S.Y.G.L.R.P.[CCN[*:1]]}$$$$V2.0) | inactive | 
40 | COC(=O)c1cccnc1 | inactive | 

Test: qHTS for Inhibitors of the Functional Ribonucleoprotein Complex (vRNP) of Lymphocytic Choriomeningitis Arenaviruses (LCMV): Viability assay - alamar blue signal for LCMV Primary Screen (AID 1347085)
Settings: alamar blue viability counter-screen, LCMV vRNP screen cells; series mostly up to 57.5 µM

Row | Structure (SMILES) | Potency | activity change, negative = lower viability
41 | CC(CC(C#N)(c1ccccc1)C(C)C)N(C)C (stereo not given) | inactive | 
42 | Cn1c(=O)c2[nH]c(Br)nc2n(C)c1=O | inactive | 
43 | CC(C)NNC(=O)c1ccncc1 | inactive | 
44 | C#C[C@]1(O)CC[C@H]2[C@@H]3CCc4cc(OC5CCCC5)ccc4[C@H]3CC[C@@]21C | inactive | 
45 | CC(C)=CCC/C(C)=C/CC/C(C)=C/CCC(=O)OC/C=C(\C)CCC=C(C)C | inactive | 
46 | Cc1cccc(C)c1NC(=O)c1cc(S(N)(=O)=O)c(Cl)cc1O | inactive | 
47 | O=C(O)CNC(=O)c1ccccc1 | inactive | 
48 | CC(C)CCCC(C)NCCC(C)C (stereo not given) | inactive | 
49 | C[C@H]1O[C@@H](n2cc(F)c(=O)[nH]c2=O)[C@H](O)[C@@H]1O | inactive | 
50 | Cn1c(=O)c2c(ncn2CCO)n(C)c1=O | inactive | 
51 | C=CCc1ccc(O)c(OC)c1 | inactive | 
52 | O=C1OC2(c3ccccc31)c1cc(Br)c(O)c(Br)c1Oc1c2cc(Br)c(O)c1Br | inactive | 
53 | Cc1cc(CC(=O)O)c(C)n1-c1ccc(Cl)cc1 | inactive | 
54 | CC(=O)NO | inactive | 
55 | CC=CC1=C(C(=O)O)N2C(=O)[C@H](NC(=O)[C@H](N)c3ccc(O)cc3)[C@@H]2SC1 | inactive | 
56 | C[C@]12C=CC(=O)C=C1[C@@H](F)C[C@@H]1[C@@H]2[C@@H](O)C[C@@]2(C)[C@H]1CC[C@]2(O)C(=O)CO | inactive | 
57 | NS(=O)(=O)c1ccc(NC(=O)CCC(=O)O)cc1 | inactive | 
58 | CO[C@@H]1[C@@H](OC(N)=O)[C@@H](O)[C@H](Oc2ccc3c(O)c(NC(=O)c4ccc(O)c(CC=C(C)C)c4)c(=O)oc3c2C)OC1(C)C | inactive | 
59 | CCOC(=O)O[C@]1(C(=O)OCCl)CC[C@H]2[C@@H]3CCC4=CC(=O)C=C[C@]4(C)[C@H]3[C@@H](O)C[C@@]21C | inactive | 
60 | CC(=O)Nc1ccc(CC(=O)O)cc1 | inactive | 

Row | Structure (SMILES) | Potency | activity change, negative = lower viability
61 | COc1cc2c(Nc3ccc(Br)cc3F)ncnc2cc1OCC1CCN(C)CC1 | inactive | 
62 | COc1ccc(S(=O)(=O)Nc2nnc(CC(C)C)s2)cc1 | inactive | 
63 | CCCCCCCN(CC)CCCC(O)c1ccc(NS(C)(=O)=O)cc1 (stereo not given) | inactive | 
64 | CC(C)C(=O)c1c(C(C)C)nn2ccccc12 | inactive | 
65 | O=C(O)CN(CCN(CC(=O)O)CC(=O)O)CCN(CC(=O)O)CC(=O)O | inactive | 
66 | Cc1cc(NS(=O)(=O)c2ccc(N)cc2)nc(C)n1 | inactive | 
67 | c1ccc2c(c1)CCCC2C1=NCCN1 (stereo not given) | inactive | 
68 | C[C@@H]1CCC[C@H](C)N1 | inactive | 
69 | CC(C)(C)C(=O)Oc1ccc(S(=O)(=O)Nc2ccccc2C(=O)NCC(=O)O)cc1 | inactive | 
70 | CC(=O)OCC(=O)[C@@]1(O)[C@H](OC(C)=O)C[C@H]2[C@@H]3CCC4=CC(=O)C=C[C@]4(C)[C@@]3(F)[C@@H](O)C[C@@]21C | inactive | 
71 | Cc1noc(NS(=O)(=O)c2ccc(N)cc2)c1C | inactive | 
72 | CN1C(C)(C)CCCC1(C)C | inactive | 
73 | O=c1[nH]c(=O)n([C@H]2C[C@H](O)[C@@H](CO)O2)cc1Br | inactive | 
74 | O=C(O)Cc1cccc(-c2cc(CCCCCCc3ccc(O[C@H]4O[C@H](CO)[C@@H](O)[C@H](O)[C@@H]4O)c(-c4cccc(CC(=O)O)c4)c3)ccc2O[C@H]2O[C@H](CO)[C@@H](O)[C@H](O)[C@@H]2O)c1 |  | 2.8% [at 0.757 µM]
75 | Cc1[nH]cnc1-c1ccc(Cl)cc1 | inactive | 
76 | CC(NN)c1ccccc1 (stereo not given) | inactive | 
77 | CC(=O)N(c1onc(C)c1C)S(=O)(=O)c1ccc(N)cc1 | inactive | 
78 | CC(=O)N[C@@H](CCC(=O)O)C(=O)O | inactive | 
79 | CCNC(=O)[C@@H]1CCCN1C(=O)[C@H](CCCN=C(N)N)NC(=O)[C@H](CC(C)C)NC(=O)CNC(=O)[C@H](Cc1ccc(O)cc1)NC(=O)[C@H](CO)NC(=O)[C@H](Cc1c[nH]c2ccccc12)NC(=O)[C@H](Cc1cnc[nH]1)NC(=O)[C@@H]1CCC(=O)N1 (HELM PEPTIDE1{[Glp].H.W.S.Y.G.L.R.P.[CCN[*:1]]}$$$$V2.0) | inactive | 
80 | COC(=O)c1cccnc1 | inactive | 
